This is an account of results in PubChem BioAssay (EPA / NIEHS).

The structures appear in SMILES notation. Results filed as inconclusive are left out. The source made the active and inactive calls. How the source made its calls: active means hit-call score of the fitted dose curve at least 0.9, where 1 is the maximum; inconclusive means response in the unintended direction; inactive means score below 0.9.

This assay is described as follows: CCTE_Mundy_HCI_Cortical_NOG_NeuronCount: CCTE's Neurite Outgrowth Assay in rat cortical cells for Neuron Count, Mundy Lab (AID 2284236).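 Further: neurons counted by imaging betaIII-tubulin and Hoechst stained cortical cells; cells exposed to compound for about 48 hours before fixation.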 As to the method: CCTE_Mundy_HCI_Cortical_NOG is a multiplexed, cell-based-readout assay that uses rat primary cortical cells with measurements taken at 50.33 hours after chemical dosing in a microplate: 96-well plate.CCTE_Mundy_HCI_Cortical_NOG_NeuronCount is one of four components of the CCTE_Mundy_HCI_Cortical_NOG assay. It measures cell viability related to the number of neurons using High Content Imaging of fluorescently labelled markers.[…] Using a type of morphology reporter, loss -of-signal activity can be used to understand developmental effects.
Exposure starts 2 hours post-plating by adding 10 ul of the working solution to 90 ul of media in the wells for a 1/10 dilution. Forty-eight hours after chemical treatment cells are fixed by direct addition of 100 ul of warm (37C) Dulbecco's phosphate buffered saline (DPBS) fixative solution containing 8% paraformaldehyde, 8% sucrose, and 0.1% of 3 mg/ml Hoechst 33342 into each well. Primary antibodies are prepared by dilution in Immunocytochemical Staining Buffer (ISB), 10X Dulbecco's PBS, 0.1% Saponin, 5% Bovine Serum Albumin, 0.5% NaN3 (Sodium Azide) and betaIII-tubulin (rabbit anti-betaIII-tubulin, 1:800) followed by Alexa Fluor-488 secondary (1:500) to label neuronal cell bodies and neurites. A Cellomics ArrayScan VTi HCS Reader is used for automated image acquisition and analysis of neurite outgrowth.
In the case of `Cc1c(COC(=O)[C@@H]2[C@H](/C=C(\Cl)C(F)(F)F)C2(C)C)cccc1-c1ccccc1`, the AC50 is 21.2 µM (active).
On to `CCOP(=O)(OCC)Oc1nc(Cl)c(Cl)cc1Cl`, for which the result was inactive.
For the molecule `C=C(C)CN(CC)c1c([N+](=O)[O-])cc(C(F)(F)F)cc1[N+](=O)[O-]`, the AC50 is 50 µM (active).
On to `CN/C(=N\[N+](=O)[O-])NCc1cnc(Cl)s1`, for which the molecule was called inactive.
For `CO/N=C(/C1=NOCCO1)c1ccccc1Oc1ncnc(Oc2ccccc2Cl)c1F`, the half-maximal activity concentration (AC50) was 10.9 µM (active).
Take `COP(=S)(OC)SCn1nnc2ccccc2c1=O`: the molecule was classed as inactive.
For the molecule `CS(=O)(=O)c1cc(C(F)(F)F)ccc1C(=O)c1cnoc1C1CC1`, the AC50 was 9.92 µM (active).
Consider `CC(C)(C)C(=O)C(Oc1ccc(Cl)cc1)n1cncn1` (configuration not stated), for which the result was inactive.
On the same count and under the same terms, the value for `CCNC(=O)NC(=O)C(C#N)=NOC` was “inactive”.
For `CCSC(=O)N1CCCCCC1`, the call was inactive.
With `O=C(Nc1ccccc1-c1ccc(Cl)cc1)c1cccnc1Cl`, the molecule was classed as inactive.
As for `CCN(CC)c1nc(C)cc(OP(=S)(OC)OC)n1`, the AC50 is 80.8 µM (active).

What is called AC50 is the concentration at which the activity in the assay is half-maximal.
